According to ChEMBL document CHEMBL1157539, “Thousands of chemical starting points for antimalarial lead identification” (Nature, 2010):

Columns and labels:
Assay type in all cases: functional
Plasmodium falciparum [1] = test: GSK_TCMDC: Inhibition of Plasmodium falciparum 3D7 in whole red blood cells, using parasite LDH activity as an index of growth. Test compounds present at 2uM
HepG2 = test: GSK_TCMDC: Percent inhibition of human HepG2 cell line. Test compounds present at 10uM.
Plasmodium falciparum [2] = test: GSK_TCMDC: Inhibition of Plasmodium falciparum Dd2 in whole red blood cells, using parasite LDH activity as an index of growth. Test compounds present at 2uM

Row | Compound | Inhibition (Plasmodium falciparum [1]) [%] | Inhibition (HepG2) [%] | Inhibition (Plasmodium falciparum [2]) [%]
1 | Brc1ccsc1-c1nc(NC2CCN(Cc3ccccc3)CC2)no1 | 80 | 0 | 
2 | CC(C)Oc1cccc(-c2ccc(C(=O)NCC3CCCN(Cc4cccc(C(F)(F)F)c4)C3)s2)c1.O=C(O)C(F)(F)F (stereo not given) | 91 | 10 | 28
3 | COc1cc(Nc2nccc(N3CCC(NS(=O)(=O)c4ccc(NC(C)=O)cc4)CC3)n2)cc(OC)c1OC | 91 | 0 | 42
4 | COc1ccc(NC(=O)Nc2ccc(-c3cccc(-c4nc5cccc(C)c5[nH]4)c3)cc2)cc1 | 100 | 33 | 75
5 | Cc1cc2nc(-c3ccc(C(=O)NC4CCN(Cc5ccccc5)CC4)s3)[nH]c2cc1C | 99 | 33 | 82
6 | CN(C)Cc1ccc(-c2ccc3c(Nc4ccc(Oc5ccccn5)cc4)ccnc3c2)o1 | 100 | 18 | 100
7 | CCOc1cc(C)ccc1N1CCN(CCCCNC(=O)c2ccc(NC(=O)c3ccc(Cl)cc3)cc2)CC1.Cl | 100 | 19 | 46
8 | COc1ccc(NS(=O)(=O)c2ccc(Oc3nc(C)nc4sc5c(c34)CCCC5)cc2)cc1 | 96 | 5 | 
9 | CN(C)CCCn1cncc1-c1ccc2ncnc(Nc3ccc4c(cnn4Cc4ccccc4)c3)c2c1 | 100 | 17 | 77
10 | Cc1ccccc1Cc1cccc(/N=C(\N)Nc2ccc(Cl)cc2)n1 | 91 | 48 | 56
11 | COc1cc2ccccc2c(OC)c1CCNCCCCNCCc1c(OC)cc2ccccc2c1OC.CS(=O)(=O)O | 99 | 100 | 30
12 | Cc1cccc2nc(-c3ccc(-c4ccc(NC(=O)C5CCN(C)CC5)cc4)cc3)[nH]c12 | 100 | 28 | 92
13 | N=c1ccn(CC(=NO)c2ccc(Cl)c(Cl)c2)cc1 | 87 | 23 | 81
14 | c1ccc(-c2n[nH]cc2Nc2ccnc3ccccc23)nc1 | 100 | 36 | 98
15 | Cl.N=C(N)NN=C1C=Cc2cccc3cccc1c23 | 100 | 9 | 49
16 | CN(C)CCCOc1cccc(NC(=O)Nc2ccc(Cl)c(Cl)c2)c1.O=C(O)C(F)(F)F | 90 | 6 | 8
17 | N#Cc1ccc(CN2CCC(Oc3ccc(NC(=O)c4cccs4)cc3Cl)C2)cc1.O=C(O)C(F)(F)F (stereo not given) | 96 | 31 | 95
18 | Cl.O=C(/C=C/c1ccc(F)cc1)NC1CCC(CCN2CCCN(c3ccc(C(F)(F)F)cn3)CC2)CC1 (stereo not given) | 97 | 29 | 13
19 | COc1ccc(CN2CCCN(Cc3cccc(NC(=O)c4cc5ccccc5s4)c3)CC2)cc1.O=C(O)C(F)(F)F | 94 | 32 | 32
20 | COc1ccc2nc(-c3cc(-c4ccc(NC(=O)C(C)C)cc4)cnc3N)[nH]c2c1 | 100 | 43 | 47
21 | COc1ccc2c(NN=Cc3ccccc3Cl)ccnc2c1 | 99 | 10 | 46
22 | Nc1ccc(-c2ccc(NC(=O)Nc3cc(C(F)(F)F)ccc3F)cc2)cn1 | 99 | 0 | 39
23 | Nc1c(Cl)cc(C(O)CNCCCCCOCCCc2ccc3ncccc3c2)cc1Cl.O=C(O)/C=C/C(=O)O (stereo not given) | 96 | 24 | 77
24 | COc1ccc2c(NN=Cc3ccccn3)ccnc2c1 | 100 | 14 | 96
25 | COc1ccc2nccc([C@@H](O)CN3CCC(NC(=O)c4ccc5nc(-n6cccc6)sc5c4)CC3)c2c1 | 90 | 26 | 40
26 | CCOC(=O)CCCOc1cc(Cc2cnc(N)nc2N)cc(OC)c1OC | 97 | 12 | 3
27 | S=C(Nc1ccc(Cl)cc1)Nc1ccc(Nc2ccccc2)cc1 | 84 | 14 | 
28 | COc1nc2c(CCN3CCC(NCc4ccc5c(c4)NCCO5)CC3)c(Cl)cnc2cc1F.Cl | 100 | 23 | 98
29 | O=C(Nc1ccc(OC2CCN(CC3CC3)CC2)c(Cl)c1)c1ccc2ncccc2c1.O=C(O)C(F)(F)F | 84 | 19 | 
30 | O=C(O)C(F)(F)F.Oc1ccc(CNCC2CCN(CC3CCCCC3)CC2)cc1 | 82 | 9 | 
